# High-throughput results deposited in PubChem BioAssay by NMMLSC.
# Only some compounds are listed: those with a hit (about 1.2% of all), similar ones and a draw of the others.
# GSH bead fluor – compound fluoresces at 488/530 nm on GSH beads. GSH beads flow cytometry, compound fluorescence 488/530 nm; hits give high values. fluorescence (KMESF) at 10 µM. 190,000 tested, 0.25% active. AID 1776; in the data active means fluorescence above about 89;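 further: glutathione beads carrying GST-tagged Bcl family fusion proteins plus one bare bead set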
# RGS16-Gao – modulates binding between human RGS16 and Galphao; O15492+P09471; bead-based flow cytometry RGS16-Galphao binding, fluorescence; actives lie on both sides; binding response (% of control), % at 10 µM; 220,000 tested, 0.38% active;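 further: Galphao activated by GDP with aluminum fluoride before binding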
# RGS7-Gao – regulators of human RGS7-Galphao interaction. Multiplexed bead flow cytometry, RGS7-Galphao binding; actives lie on both sides. binding response (% of control), % at 10 µM. 220,000 tested, 0.35% active; in the data active means binding response below about 49% or above about 150%; inconclusive means no clear call, values can overlap the other calls; inactive means in between;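 further: fluorescent Galphao held in activated GDP-AlF4 state binding bead-coupled RGS7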
# RGS4-Gao reg – human RGS4-Galphao interaction regulation. P09471. Multiplexed bead flow cytometry, RGS4-Galphao binding; actives lie on both sides. 220,000 tested, 0.33% active. binding response (% of control), % at 10 µM; in the data active means binding response below about 49% or above about 150%; inactive means in between;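 further: fluorescent Galphao activated with aluminum fluoride binding bead-coupled RGS4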
# Avidin bead fluor – compound fluoresces at 488/530 nm on avidin beads; compound fluorescence 488/530 nm, flow cytometry; hits give high values; fluorescence (KMESF) at 10 µM; 220,000 tested, 0.38% active; AID 1775; in the data active means fluorescence above about 47
# RGS8-Gao – human RGS8-Galphao interaction regulation; 220,000 tested, 0.34% active; response (percent of control binding), % at 10 µM; multiplexed bead flow cytometry, RGS8-Galphao binding; actives lie on both sides; P09471; in the data active means response below about 60% or above about 140%; inactive means in between;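 further: Galphao activated as the GDP aluminium fluoride complex binding bead-coupled RGS8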
# RGS4-Gao HTS – regulators of human RGS4-Galphao interaction | shares compounds with RGS16-Gao | multiplexed bead flow cytometry, RGS–Galpha-o binding | RGS4–Galpha-o binding response, % at 10 µM | 1,600 tested, 99% active | AID 1504;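 further: fluorescently labeled Galpha-o bound to GDP with aluminium fluoride binding biotinylated RGS beads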
# Target sequence (P09471 whole entry, looked up): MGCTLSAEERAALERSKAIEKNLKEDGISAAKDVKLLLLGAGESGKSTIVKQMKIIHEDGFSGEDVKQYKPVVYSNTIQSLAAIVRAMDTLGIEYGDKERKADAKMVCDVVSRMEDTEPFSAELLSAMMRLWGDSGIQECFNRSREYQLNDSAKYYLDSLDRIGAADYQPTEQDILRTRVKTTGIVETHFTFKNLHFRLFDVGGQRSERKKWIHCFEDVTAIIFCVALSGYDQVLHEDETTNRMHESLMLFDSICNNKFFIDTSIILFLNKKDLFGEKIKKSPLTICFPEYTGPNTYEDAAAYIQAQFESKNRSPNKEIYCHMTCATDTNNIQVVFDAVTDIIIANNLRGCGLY
# Target sequence (P49798 whole entry, looked up): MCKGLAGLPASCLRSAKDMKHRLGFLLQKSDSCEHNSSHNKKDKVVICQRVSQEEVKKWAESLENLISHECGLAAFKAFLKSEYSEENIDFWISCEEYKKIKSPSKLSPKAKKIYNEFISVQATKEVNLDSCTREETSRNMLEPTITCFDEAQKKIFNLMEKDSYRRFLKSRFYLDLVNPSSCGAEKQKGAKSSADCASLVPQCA
# Biotin-avidin – interferes with biotinylated probe binding to avidin beads; streptavidin beads, fluorescein-biotin binding, flow cytometry; 1,700 tested, under 10 active; inhibition, % at 10 µM; shares compounds with RGS16-Gao;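 active means inhibition above 50%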;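 further: median green fluorescence of gated singlet beads compared with DMSO control wells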
# RGS8-Gao confirm – RGS8-Galphao interaction regulation, single point confirmation; shares compounds with RGS16-Gao; bead-based flow cytometry RGS8-Galphao binding, fluorescence; actives lie on both sides; binding response (% of control), % at 10 µM; 1,700 tested, 3% active; in the data active means binding response below about 72% or above about 130%; inactive means in between;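 further: Galphao activated as GDP AlF4 complex before binding bead RGS8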
# RGS7-Gao single – confirmation of regulators of human RGS7-Galphao interaction; response (percent of control binding), % at 10 µM; shares compounds with RGS16-Gao; bead-based flow cytometry RGS7-Galphao binding; actives lie on both sides; 1,700 tested, 7.8% active; in the data active means response below about 75% or above about 130%; inactive means in between;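 further: fluorescent Galphao activated with GDP and aluminum fluoride binding bead-coupled RGS7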
# RGS16-Gao single – confirmation of regulators of human RGS16-Galphao interaction | 1,700 tested, 4% active | bead-based flow cytometry, RGS16-Galphao binding; actives lie on both sides | shares compounds with RGS16-Gao | response (% of control binding), % at 10 µM; in the data active means response below about 74% or above about 130%; inactive means in between;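 further: Galphao activated as the GDP aluminium fluoride complex binding bead-coupled RGS16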
# RGS4-Gao confirm – confirmation of regulators of human RGS4-Galphao interaction; binding response (% of control), % at 10 µM; AID 1840; 1,700 tested, 4% active; RGS4-Galphao binding, multiplexed bead flow cytometry; actives lie on both sides; shares compounds with RGS16-Gao; in the data active means binding response below about 74% or above about 130%; inactive means in between
# RGS19-Gao conf – RGS19-Galphao interaction regulation, single point confirmation; bead-based flow cytometry RGS19-Galphao binding; actives lie on both sides; response (percent of control binding), % at 10 µM; shares compounds with RGS16-Gao; 1,700 tested, 5% active; in the data active means response below about 50% or above about 160%; inactive means in between
# Numbers stand for hits; 0 = inactive; ? = inconclusive; - = no result shown; [ ] = another dose, or the depositor's remark. Unless noted, how the calls were made is not given here.
SMILES,GSH bead fluor,RGS16-Gao,RGS7-Gao,RGS4-Gao reg,Avidin bead fluor,RGS8-Gao,RGS4-Gao HTS,Biotin-avidin,RGS8-Gao confirm,RGS7-Gao single,RGS16-Gao single,RGS4-Gao confirm,RGS19-Gao conf
COc1ccc(N=C2O/C(=C/c3sc(=S)n(CC4CCCO4)c3O)N=C2C#N)cc1 (configuration not stated),-,0,?,0,0,0,-,-,-,-,-,-,-
Cc1noc(C)c1CSc1ncnc2sc(C)c(C)c12,0,-,-,0,-,0,-,0,0,0,0,0,0
CC(C)(C)NC(=O)NC(=O)CN1CCN(c2ncc(C(F)(F)F)cc2Cl)CC1,0,-,-,-,-,-,-,0,0,0,0,0,0
COc1cc(OC)c(N(C)S(=O)(=O)c2cccc(C(=O)OCC(=O)c3c[nH]c4ccccc34)c2)cc1Cl,0,23.6,0,0,0,0,89.2,0,0,0,0,0,0
CCc1cc(C=NC2CCCCC2)c(O)s1,0,-39,-28,-60,0,-0.4,-,0,0,0,0,0,0
C[C@H](NC(=O)c1nc[nH]c1C(=O)N[C@H](C)c1ccccc1)C(=O)OC(C)(C)C,0,16,17,25,0,21,-,0,0,0,0,0,0
CS(=O)(=O)N1CCN(c2ccccc2F)CC1,0,0,0,0,0,0,-,-,-,-,-,-,-
CC(=O)c1cccc(NC(=O)NCc2cccnc2)c1,0,-,-,-,-,-,-,0,0,0,0,0,0
CCN(CC)C(=O)C(=O)c1cccn1-c1c(Cl)cccc1C#N,0,0,157.8[activator],0,109,0,112.3,0,0,0,0,0,0
CC1=C(C(=O)OCC(C)C)C(c2cccc(F)c2)N2C(=O)C(C)SC2=N1 (configuration not stated),0,0,0,0,0,0,-,-,-,-,-,-,-
COc1ccc(S(=O)(=O)Nc2ccc(-n3cccc3)cc2)cc1,0,12.7,?,22.1,0,14.2,-,0,0,0,0,0,0
CC(=O)Nc1cccc(NS(=O)(=O)c2ccccc2[N+](=O)[O-])c1,0,0,0,0,0,0,-,-,-,-,-,-,-
COc1ccccc1NC(=O)C1=C(C)NC(=O)NC1c1cc(C)cs1 (configuration not stated),0,0,189.0[activator],201.5[activator],0,166.9[activator],-,0,0,0,0,0,0
OCC1OC(n2cnc3ccccc32)CC1O (configuration not stated),-,0,?,0,0,0,-,-,-,-,-,-,-
CC1=NN(C(C#N)c2ccc(F)cc2)C(C)(C)C1 (configuration not stated),0,0,44,50,0,58,-,0,0,0,0,0,0
CCOCCCNC(=O)c1ccc(N2CCOCC2)c(NS(=O)(=O)c2ccc(OC)cc2)c1,0,0,0,0,0,0,-,-,-,-,-,-,-
Cc1nc2sc(C(=O)Nc3ccccc3)c(N)c2c(C)c1[N+](=O)[O-],0,0,0,0,0,0,-,-,-,-,-,-,-
COc1ccc(NC(=S)NCCc2ccc(F)cc2)c(OC)c1,0,19,0,0,0,0,88,0,0,0,0,0,0
Cc1c(NC(=O)CSc2n[nH]c(=O)n2-c2ccccc2)c(=O)n(-c2ccccc2)n1C,0,0,0,0,0,0,-,-,-,-,-,-,-
